# Records with an inconclusive call do not appear. Activity calls are given as the source filed them. The call rests on the fitted dose curve; in most records, active means well fitted curve in the direction sought with a large enough effect; inconclusive means small, poorly fitted or top-dose-only effect, or another doubt; inactive means no such curve, though single readings can be large or run the other way.
# Assay: qHTS Assay for Identifying Gametocytocidal Compounds (AID 743244);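 further: actives lower the fluorescent signal which means gametocytes are killed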
# Settings: P. falciparum 3D7 stage III-V gametocytes, alamarBlue, 72 h; max response: stronger effect = lower value
# Summary of the method: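 Compounds are pinned into medium, gametocytes (stage III–V, 3D7, 20,000 cells/well) added, and plates held 72 h at 37 °C in 5% CO2. AlamarBlue follows for 24 h before fluorescence reading.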
# On the % scale 0 is the no-effect control and ±100 the full control effect.
row,Structure (SMILES),max response
1,CCC(=O)Oc1ccc2c(c1)CC[C@@H]1[C@@H]2CC[C@]2(C)[C@@H](OC(=O)CC)CC[C@@H]12,-6.54% (inactive)
2,CCCCCC(O)/C=C/C=O (stereo unspecified),-0.932% (inactive)
3,CCOC(=O)COc1ccc2c(C)c(CCN(CC)CC)c(=O)oc2c1,15% (inactive)
4,CC(=O)O[C@H]1CC[C@@]2(C)C(=CC[C@H]3[C@@H]4CC[C@H](C(C)=O)[C@@]4(C)CC[C@@H]32)C1,3.94% (inactive)
5,C=C[C@]1(C)C[C@@H](OC(=O)CO)[C@]2(C)[C@H](C)CC[C@]3(CCC(=O)[C@H]32)[C@@H](C)[C@@H]1O,11.6% (inactive)
6,CCCC(CCC)C(N)=O,-4.93% (inactive)
7,CO[C@H]1[C@@H](O)[C@H](N)[C@@H](O[C@H]2O[C@H]([C@H](C)N)CC[C@H]2N)[C@H](O)[C@@H]1N(C)C(=O)CN,15.1% (inactive)
8,NCCC[C@H](N)C(=O)O,-1.29% (inactive)
9,C=C1CC2C3CCC4=CC(=O)C=C[C@]4(C)[C@@]3(F)[C@@H](O)C[C@]2(C)[C@@]1(O)C(=O)COC(C)=O (stereo partly specified),-3.67% (inactive)
10,O=C(Nc1ccc(/C=C/c2ccc(NC(=O)c3cc(S(=O)(=O)O)c4cccnc4c3O)cc2S(=O)(=O)O)c(S(=O)(=O)O)c1)c1cc(S(=O)(=O)O)c2cccnc2c1O,-6.63% (inactive)
11,CO[C@H]1C[C@H](O[C@H]2[C@H](C)O[C@@H](O[C@@H]3/C(C)=C/C[C@@H]4C[C@@H](C[C@]5(C=C[C@H](C)[C@@H](C6CCCCC6)O5)O4)OC(=O)[C@@H]4C=C(C)[C@@H](O)[C@H]5OC/C(=C\C=C\[C@@H]3C)[C@]54O)C[C@@H]2OC)O[C@@H](C)[C@@H]1O,-11.6% (inactive)

# From PubChem BioAssay (NCATS)
